# Screens from PubChem.
# Vc quorum ag-1: inducers of Vibrio cholerae quorum light production without autoinducers | V. cholerae BH1578 lux reporter, luminescence, 6 h | activation, % at 18.7 µM | 350,000 compounds, 0.16% hits; in the data active means activation mostly above about 9.7%, no sharp cut-off
# CCHF vOTU inh: blocks the CCHF virus ovarian tumor domain protease; 370,000 compounds, 0.55% hits; AID 651958; CCHFV vOTU protease, Pep-AMC fluorescence; inhibition, % at 11.5 µM; in the data active means inhibition above about 30%; further: 0% = vehicle wells with enzyme and 100% = no enzyme wells
# Sa RN4220 lethal: kills Staphylococcus aureus RN4220; S. aureus RN4220 growth, OD600, 16 h; inhibition, % (no concentration beside the values); 330,000 compounds, 0.33% hits; AID 1259311; in the data active means inhibition above about 85%;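 further: plate controls were untreated cells for no effect and reference antibiotic for full effect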
# Sa ugtP lethal: growth inhibition of S. aureus ugtP deletion strain. S. aureus RN4220 ugtP deletion, OD600 growth, 16 h. growth inhibition, % (concentration not given with the values). 330,000 compounds, 0.54% hits; in the data active means growth inhibition above about 68%;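 further: plate controls were untreated wells for no effect and antibiotic for full effect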
# PfHsp40 rescue: rescue of PfHsp40-mediated yeast toxicity. S. cerevisiae expressing PfHsp40, growth rescue, ATP luminescence. growth rescue, % at 12.5 µM. 340,000 compounds, 0.68% hits. AID 504582; in the data active means growth rescue above about 28%, passing the limit was not always enough;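 further: yeast W303a lacking pdr1 and pdr3 grown in galactose medium; growth measured after three days at 30 °C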
# Mtb hypoxia inh: inhibitors of hypoxia-regulated fluorescent reporter in Mycobacterium tuberculosis. 300,000 compounds, 0.1% hits. M. tuberculosis hypoxia-regulated fluorescent reporter, fluorescence. fluorescence inhibition, % (no concentration beside the values); in the data active means fluorescence inhibition mostly above about 23%, no sharp cut-off; inactive means mostly below about 17%
# Vc quorum ag-2: induces V. cholerae light production without autoinducers. shares compounds with Vc quorum ag-1. V. cholerae BH1578 lux reporter, luminescence, 6 h. activation, % at 50 µM. 620 tested, under 10 active. AID 602243; call rule not given here
# HeLa 24h tox: kills HeLa cells within 24 hours | shares compounds with Vc quorum ag-1 | HeLa viability, CellTiter-Glo ATP luminescence | activity change, negative = cytotoxicity, % at 35 µM | 25 tested, under 10 active | AID 624140;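 active means signal drop with fitted half-maximal concentration at or below twice the highest valid dose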
# The depositor's hits bear a star; i = inactive; u = inconclusive; x = not tested or not shown; + = active, no number. The list is not random: actives were taken first. Their share in the collection is about 1.7%.
SMILES,Vc quorum ag-1,CCHF vOTU inh,Sa RN4220 lethal,Sa ugtP lethal,PfHsp40 rescue,Mtb hypoxia inh,Vc quorum ag-2,others
COc1ccc2nc(C)cc(N/N=C/c3ccc(F)cc3)c2c1,-0.4,-12.1,x,x,-1.3,x,x,
NC(=O)C1CCN(C2=C(NS(=O)(=O)c3ccccc3)C(=O)c3ccccc3C2=O)CC1,i,6.5,7.7,6.0,-0.6,2.3,x,
COC(=O)C1=C(c2cccc(OCc3ccccc3)c2)CC2CCC1N2C(=O)NCCOc1ccc(OC)cc1 (stereo not given),x,x,-3.4,-12.6,x,0.2,x,
CC(=NNc1ccc(Cl)cc1)c1ccncc1,x,x,-10.7,15.8,x,13.9,x,
CCn1c(SCC(=O)OC2CCCCC2)nnc1-c1ccncc1,16.7*,6.2,6.2,-0.3,-0.9,1.5,0.0,
O=C(O)CN1CCN(Cc2ccc(F)cc2Cl)C1=O,12.5,-6.5,3.2,9.0,0.1,6.6,-0.1,
O=C(NCC(F)(F)F)Nc1ncccn1,15.4*,0.6,2.2,4.0,0.0,x,2.5,
O=c1cc(-c2ccccc2)[nH]n1-c1ccccc1,i,25.0,5.9,-0.6,-1.3,6.6,x,
Nc1nonc1-n1nnc(C(=O)NN=Cc2ccncc2)c1-c1cccs1,x,x,2.9,1.1,x,-1.4,x,
O=C(/C=C/c1ccccc1Cl)c1ccc(O)cc1,-0.9,8.8,4.8,51.5,u,10.7,x,
CC(=NOC(=O)c1cccc(C(F)(F)F)c1)c1cnccn1,x,x,4.6,18.7,x,6.6,x,
CCC(C)NC(=O)Cc1ccc(-c2ccccc2)cc1 (stereo not given),+,-10.9,-2.0,3.3,0.4,0.0,i,HeLa 24h tox=-6.4
COc1ccc(C=NNc2nnc(Cc3ccc(OC)c(OC)c3)c(=O)[nH]2)cc1,x,x,0.2,5.5,x,-5.7,x,
Cc1c(OCc2ccccc2)c(=O)ccn1Cc1ccc(Cl)cc1,-3.4,18.1,-19.4,-25.9,0.1,4.3,x,
Cc1sc(N)nc1-c1ccc(Oc2ccccc2)cc1,45.8*,-5.0,5.6,53.0,0.8,-9.8,65.7,
CCOc1ccc(-c2c(C(=O)NN=C(C)c3cccs3)nnn2-c2nonc2N)cc1,x,x,3.2,-1.4,x,0.8,x,
O=S(=O)(Nc1cccc(S(=O)(=O)N2CCCCC2)c1)c1ccccc1F,26.1*,7.7,8.9,-2.5,-1.3,3.7,0.2,
O=C(/C=C/c1ccco1)NCC(=O)NN=Cc1ccc(Cl)cc1,x,x,-0.2,-1.0,x,5.7,x,
CC1CCN(c2ccccc2NC(=O)c2cc3ccccc3o2)CC1,97.2*,-2.9,-9.7,5.4,0.6,5.4,0.3,
CCn1cc(C(=O)O)c(=O)c2cc(F)c(N3CCN(C(=S)Nc4ccc(OC)cc4)CC3)cc21,-0.6,-8.6,80.4,79.0,0.1,13.1,x,
Cn1c(SCC(=O)Nc2ccc3cn[nH]c3c2)nnc1-c1cccs1,x,21.7,-6.4,0.1,2.4,1.7,x,
CC(C)[C@H](NC(=O)c1ccccc1F)C(=O)OCC(=O)NC1CC1,19.5*,9.2,-0.5,-1.4,-0.2,-4.5,0.4,
CN(CC(=O)Nc1ccc(F)c(F)c1F)C(=O)C1CCC1,25.0*,-11.4,4.4,4.4,0.8,4.2,3.0,
Cn1c(=O)c2c(-c3ccccc3)n(-c3cccc(O)c3)cc2n(C)c1=O,x,6.4,x,x,x,x,x,
CCOc1ccc2nc(N=Cc3c(C)[nH]n(-c4ccc(C)cc4)c3=O)sc2c1,x,x,-4.0,1.3,x,1.0,x,
SMILES,Vc quorum ag-1,CCHF vOTU inh,Sa RN4220 lethal,Sa ugtP lethal,PfHsp40 rescue,Mtb hypoxia inh,Vc quorum ag-2,others
Nc1nc(SCc2nc3sc4c(c3c(=O)[nH]2)CCCC4)n[nH]1,30.8*,3.5,5.0,2.5,0.1,14.7,0.9,
CC1(C)Cc2cccc(OCC(=O)N3CCN(c4cccc(Cl)c4)CC3)c2O1,i,14.3,3.5,-6.3,7.4,2.6,x,
COc1ccc(C(C)=NNc2nc(-c3ccc(Cl)cc3)cc(C(F)(F)F)n2)cc1OC,x,x,1.7,49.5,x,-5.6,x,
Cc1cccc(OCC(=O)N(C)CCc2ccccn2)c1,25.0*,8.8,-3.0,10.4,0.4,x,0.3,
Cc1c(C(=O)Nc2ccncc2)sc2nc(-c3ccccc3)cn12,-0.8,6.1,-11.5,-10.9,0.6,9.9,x,
CC[C@]12C(=O)N(C)CC(C3C(=O)N(C)C(=O)C31)N2C(=O)c1ccc(Br)cc1 (stereo not given in full),x,x,6.0,0.0,x,-0.7,x,
Cc1ccc(NC(=O)c2cc(N3C(=O)CCC3=O)ccc2N2CCOCC2)cc1,-0.3,-4.0,4.3,0.4,-0.2,2.5,x,
O=c1c2ccccc2nnn1CSc1nnc(-c2cccnc2)n1-c1ccccc1F,12.5,1.2,7.4,8.7,0.1,6.5,-0.1,
COC(=O)C1=C(C)N=c2sc(=C3C(=O)Nc4ccccc43)c(=O)n2C1c1ccccc1 (stereo not given),x,x,2.7,9.4,x,8.9,x,
O=C(O)c1ccccc1NS(=O)(=O)c1ccc(NN=Cc2ccc(F)cc2)c([N+](=O)[O-])c1,i,x,-4.2,82.1,1.9,3.9,x,
Cc1nc(Nc2ccncc2)c2oc3ccccc3c2n1,-0.6,9.6,-2.9,-1.5,0.4,0.4,x,
Cc1ccc(-c2cc(C(=O)NCCCN3CCOCC3)c3ccc(Cl)c(C)c3n2)cc1,i,-4.7,-5.3,-17.0,0.5,13.5,x,
Cc1ccc(C)c(C(=O)CN2C(=O)NC3(CCCCCC3)C2=O)c1,12.5,1.8,2.8,-0.6,-0.5,-0.6,0.1,
O=C(NCc1ccccn1)c1ccc(CS(=O)(=O)Cc2ccc(Cl)cc2)o1,15.0*,2.6,7.1,10.6,-1.6,4.2,-0.1,
CC1CCN(C(=O)c2[nH]cnc2C(=O)NC(CCCCNC(=O)OC(C)(C)C)C(=O)OC(C)(C)C)CC1 (stereo not given),x,x,3.7,0.5,x,19.3,x,
CC(=O)c1cccc(NC(=O)CC2S/C(=N/N=Cc3ccccc3)NC2=O)c1 (stereo not given),x,x,8.0,4.0,x,14.8,x,
O=C(NCc1ccccc1)C1CCCN(S(=O)(=O)c2cccnc2)C1 (stereo not given),25.4,12.5,1.9,2.8,-1.9,x,0.0,
COc1ccc(CN2C(CC(=O)O)c3cc(C(F)(F)F)ccc3S2(=O)=O)cc1 (stereo not given),x,x,6.9,6.5,x,15.8,x,
Cc1ccc(Sc2oc(C=Nn3cnnc3)cc2Br)cc1,x,x,0.4,6.2,x,12.2,x,
O=C(NN=Cc1cccnc1)C12CC3CC(CC(C3)C1)C2,x,x,2.1,1.3,x,-1.4,x,
CN(Cc1nc2ccccc2n1C)C(=O)c1ccco1,12.5,-6.0,3.0,6.8,3.2,0.3,0.1,
CCOC(=O)Cc1c(C)[nH]c(=S)[nH]c1=O,16.7*,-5.1,5.4,-4.7,-0.5,2.9,8.1,
Cc1cnc(C(=O)OCC(=O)NC(=O)NC(C)C)cn1,33.3*,-2.6,12.2,4.7,-0.2,-5.8,-0.1,
